From PubChem BioAssay (EPA / NIEHS) come the findings set out here.

Active and inactive are the calls of the source. How the source made its calls: active means hit-call score of the fitted dose curve at least 0.9, where 1 is the maximum; inactive means score below 0.9.

The nature of assay [1]: ATG_CMV_CIS: Attagene CIS-FACTORIAL HepG2 Assay for human CMV (Internal Marker) (AID 2282928).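 Further: endpoint acts as a background internal control marker rather than a target.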 Particulars: HepG2 CMV promoter reporter, transcription factor profiling; actives raise or lower the signal. The method in brief: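 Bidirectional fits against DMSO are applied to reporter mRNA, read by RT-PCR with capillary electrophoresis, from HepG2 cells exposed 24 h. The endpoint serves as an internal CMV background marker within the cis-factorial reporter panel.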

Assay [2] can be described thus: ATG_DR4_LXR_CIS: Attagene CIS-FACTORIAL HepG2 Assay for human Liver X Receptor (LXR), DR4 submotif (AID 2282929). The conditions noted are these: HepG2 Attagene DR4 cis-reporter, mRNA transcription; actives raise or lower the signal. The method in brief:
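HepG2 cells transiently transfected with cis-promoter-driven multiplexed reporter units (DR4 element) were dosed for 24 h. Reporter mRNA was quantified by RT-PCR, fluorescent primer extension, HpaI digestion and capillary electrophoresis; bidirectional fitting versus DMSO baseline.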

In assay [3] the target is Aryl hydrocarbon receptor (Homo sapiens) (UniProt P35869). The assay is described as follows: ATG_Ahr_CIS: Attagene CIS-FACTORIAL HepG2 Assay for human Aryl Hydrocarbon Receptor (Ahr) (AID 2282930). The conditions noted are these: HepG2 AhR cis-factorial reporter transcription; actives raise or lower the signal. In short, it runs like this: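 Reporter mRNA levels, quantified by RT-PCR and fluorescent capillary electrophoresis, reflect endogenous AhR transcriptional activity in HepG2 cells carrying transfected cis-promoter reporter constructs. Readout at 24 h post-dose; gain or loss fitted against DMSO baseline.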
Aryl hydrocarbon receptor (Homo sapiens), sequence (P35869 whole entry, looked up): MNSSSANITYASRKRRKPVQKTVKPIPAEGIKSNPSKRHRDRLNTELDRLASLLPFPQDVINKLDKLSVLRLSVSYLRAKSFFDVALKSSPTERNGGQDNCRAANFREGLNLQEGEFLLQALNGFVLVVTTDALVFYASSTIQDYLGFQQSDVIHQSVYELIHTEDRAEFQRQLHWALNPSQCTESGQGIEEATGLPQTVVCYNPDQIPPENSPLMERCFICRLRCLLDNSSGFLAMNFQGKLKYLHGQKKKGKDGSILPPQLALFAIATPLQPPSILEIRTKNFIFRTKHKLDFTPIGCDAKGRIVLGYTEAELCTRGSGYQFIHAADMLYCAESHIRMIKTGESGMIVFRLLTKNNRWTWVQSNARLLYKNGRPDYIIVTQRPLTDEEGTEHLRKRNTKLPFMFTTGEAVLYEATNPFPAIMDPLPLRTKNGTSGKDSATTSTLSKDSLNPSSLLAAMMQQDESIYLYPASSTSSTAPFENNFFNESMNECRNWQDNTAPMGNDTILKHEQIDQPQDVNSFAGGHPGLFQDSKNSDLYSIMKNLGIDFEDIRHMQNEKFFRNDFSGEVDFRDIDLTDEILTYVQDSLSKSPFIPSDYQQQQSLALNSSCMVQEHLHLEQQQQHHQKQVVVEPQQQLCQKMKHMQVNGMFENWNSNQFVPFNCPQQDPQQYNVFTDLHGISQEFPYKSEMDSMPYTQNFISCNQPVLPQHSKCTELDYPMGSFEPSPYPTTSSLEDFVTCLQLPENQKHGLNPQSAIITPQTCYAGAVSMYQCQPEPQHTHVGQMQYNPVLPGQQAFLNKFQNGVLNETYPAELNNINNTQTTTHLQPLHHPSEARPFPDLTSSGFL

Assay [4] in a line: ATG_AP_1_CIS: Attagene CIS-FACTORIAL HepG2 Assay for human Activator Protein 1 (AP-1) (AID 2282931). The conditions noted are these: HepG2 Attagene cis-factorial AP-1 reporter mRNA; actives raise or lower the signal. In short, it runs like this: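 HepG2 cells transiently transfected with cis-element-driven multiplex reporter units; 24 h compound exposure. Reporter mRNA quantified by RT-PCR, FAM-labelled fragments resolved by capillary electrophoresis; bidirectional fit versus DMSO baseline.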

Assay [5] is described as follows: ATG_AP_2_CIS: Attagene CIS-FACTORIAL HepG2 Assay for human Activator Protein 2 (AP-2) (AID 2282932). The conditions noted are these: HepG2 AP-2 cis-reporter, Attagene transcription factor profiling; actives raise or lower the signal. The method in brief:
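Transiently transfected HepG2 cells are exposed to chemical for 24 h. Reporter transcripts are then measured as fluorescence following RT-PCR and capillary separation, and gain- or loss-of-signal is fitted relative to DMSO.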

Assay [6] deals with Retinoic acid receptor alpha (Homo sapiens) (UniProt P10276). The assay is described as follows: ATG_DR5_RAR_CIS: Attagene CIS-FACTORIAL HepG2 Assay for human Retinoic Acid Receptor Alpha (RARE), DR5 submotif (AID 2282934).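 On AC50: reporter responds to endogenous RAR alpha beta and gamma in HepG2 not RARA alone.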 The conditions noted are these: HepG2 Attagene cis-factorial RARE DR5 reporter, mRNA; actives raise or lower the signal. The method in brief: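 Reporter transcripts from a DR5-regulated unit, measured via RT-PCR plus capillary electrophoresis, reflect endogenous RAR activity in transiently transfected human HepG2 liver cells. Exposure lasted 24 h; gain or loss of signal scored against DMSO.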
Retinoic acid receptor alpha (Homo sapiens), sequence (P10276 whole entry, looked up): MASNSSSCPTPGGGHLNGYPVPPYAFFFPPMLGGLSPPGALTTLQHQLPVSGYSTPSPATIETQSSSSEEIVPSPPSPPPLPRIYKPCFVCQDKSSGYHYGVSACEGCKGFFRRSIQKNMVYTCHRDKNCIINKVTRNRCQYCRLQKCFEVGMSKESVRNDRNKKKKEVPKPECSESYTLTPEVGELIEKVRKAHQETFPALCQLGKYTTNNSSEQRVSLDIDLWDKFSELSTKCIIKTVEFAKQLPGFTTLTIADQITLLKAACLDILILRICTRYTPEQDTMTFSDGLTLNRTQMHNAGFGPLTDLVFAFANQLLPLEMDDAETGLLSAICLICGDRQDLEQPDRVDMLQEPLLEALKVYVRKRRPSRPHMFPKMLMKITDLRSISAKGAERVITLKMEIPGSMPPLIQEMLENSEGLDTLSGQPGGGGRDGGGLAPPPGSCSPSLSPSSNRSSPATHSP

For assay [7], the target named is Transcription factor E2F1 (Homo sapiens) (UniProt Q01094). The assay is described as follows: ATG_E2F_CIS: Attagene CIS-FACTORIAL HepG2 Assay for human E2F Transcription Factor 1 (AID 2282935). The conditions noted are these: HepG2 Attagene cis-reporter, E2F reporter RNA transcripts; actives raise or lower the signal. The method in brief:
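Fluorescent RT-PCR products, digested with HpaI for 2 h at 37 C, are separated by capillary electrophoresis. Source RNA comes from transfected HepG2 cultures treated for 24 h.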

Assay [8] in a line: ATG_E_Box_CIS: Attagene CIS-FACTORIAL HepG2 Assay for human Enhancer Box (E-box) (AID 2282936). Particulars: HepG2 E-box cis-reporter transcription, actives raise or lower the signal. In short, it runs like this:
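Fluorescent reporter fragments separated by capillary electrophoresis gave the signal; mRNA came from HepG2 cells transfected with cis-element reporters and treated 24 h. Curves fitted bidirectionally relative to DMSO controls.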

Assay [9] is described as follows: ATG_M_61_CIS: Attagene CIS-FACTORIAL HepG2 Assay for M61 Transcription Factor (Internal Marker) (AID 2282937). Particulars: HepG2 Attagene CIS-FACTORIAL M61 internal marker reporter; actives raise or lower the signal. The method in brief: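 HepG2 cells transiently transfected with cis-element-driven multiple reporter transcription units, dosed for 24 h. Reporter mRNA measured by RT-PCR, 6-FAM primer-extension labelling, HpaI digestion and capillary electrophoresis; bidirectional fit versus DMSO baseline.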

Assay [10] is described as follows: ATG_BRE_CIS: Attagene CIS-FACTORIAL HepG2 Assay for human Bone Morphogenetic Protein (BMP) Response Element (BRE) (AID 2282933). Particulars: HepG2 BMP response element reporter, Attagene transcription factor profiling; actives raise or lower the signal. The method in brief: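 Multiplexed cis-reporter assay, HepG2, 24 h exposure. mRNA from reporter units quantified via RT-PCR/CE; DMSO baseline; bidirectional curve fit.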

Transcription factor E2F1 (Homo sapiens), sequence (Q01094 whole entry, looked up): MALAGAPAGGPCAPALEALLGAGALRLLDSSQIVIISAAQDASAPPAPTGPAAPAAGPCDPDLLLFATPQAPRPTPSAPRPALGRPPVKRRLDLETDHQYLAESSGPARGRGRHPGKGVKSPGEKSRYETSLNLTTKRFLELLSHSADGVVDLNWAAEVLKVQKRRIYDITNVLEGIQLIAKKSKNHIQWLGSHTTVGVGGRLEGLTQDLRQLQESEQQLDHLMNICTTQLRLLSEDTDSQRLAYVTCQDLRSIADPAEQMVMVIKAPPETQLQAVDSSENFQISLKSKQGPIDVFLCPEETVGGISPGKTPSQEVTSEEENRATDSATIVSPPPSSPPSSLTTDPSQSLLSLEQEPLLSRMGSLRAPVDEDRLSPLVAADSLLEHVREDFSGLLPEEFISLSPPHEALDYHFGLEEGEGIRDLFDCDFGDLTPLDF

Regarding `CCOP(=O)(CN(CCO)CCO)OCC`, the compound was classed as inactive in [1], in assay [2], in [3], in assay [4], in [5] and in [6]. Further, the outcome in assay [7], in assay [8] and in assay [9] was inactive.

Turning to `CNC`, the result in assay [1], in [2], in [3], in [4], in assay [5] and in assay [7] was inactive. The outcome in [8] and in assay [9] was inactive.

For the compound `CC1(C)CCC(Cc2ccc(Cl)cc2)C1(O)Cn1cncn1` (configuration not stated), the compound was classed as inactive in assay [1], in assay [5], in [7], in [8] and in assay [9]. The AC50 is 56.7 µM (active) in assay [2], 4.7 µM (active) in [3], 33.4 µM (active) in assay [4] and 52.3 µM (active) in assay [10].

`Clc1ccc(COC(Cn2ccnc2)c2ccc(Cl)cc2Cl)cc1` (configuration not stated): the outcome in assay [1], in assay [3], in [4], in assay [5], in assay [6] and in [7] was inactive. Also, in assay [9], the outcome was inactive. Besides, the AC50 in [2] is 4.8 µM (active).

With `Cc1cc(=O)[nH]o1`, the outcome in assay [1], in [2], in assay [3], in assay [4], in assay [5] and in [7] was inactive. Moreover, the result in assay [8] and in assay [9] was inactive.

As for `Cl/C=C\C[N+]12CN3CN(CN(C3)C1)C2`, the AC50 is 170 µM (active) in assay [1], 41.7 µM (active) in assay [2] and 181 µM (active) in assay [4]. Besides, the compound was classed as inactive in assay [3], in assay [5], in [7] and in [9].

As for `COP(=S)(OC)Oc1ccc(Sc2ccc(OP(=S)(OC)OC)cc2)cc1`, the AC50 in [1] was 15.5 µM (active); in assay [2] it was 100 µM (active). Besides, the result in assay [3], in assay [4], in assay [5], in [6], in assay [7] and in assay [9] was inactive.

Consider `CC(Br)C(=O)O` (configuration not stated), for which the outcome in [1], in assay [2], in assay [3], in assay [5], in [10] and in assay [6] was inactive. Besides, the outcome in assay [7] and in assay [8] was inactive.

`COC[C@H](C)N(C(=O)CCl)c1c(C)csc1C`: the compound was called inactive in [1], in [2], in assay [3], in assay [4], in assay [5] and in assay [10]. Besides, the compound was called inactive in assay [7], in assay [8] and in assay [9].

In the case of `CCN(CC)C(=O)Cl`, the compound was classed as inactive in [1], in assay [2], in [3], in [4], in assay [5] and in assay [10]. Further, the outcome in assay [7], in assay [8] and in assay [9] was inactive.

Regarding `O=Cc1cccc(Oc2ccccc2)c1`, the compound was classed as inactive in [1], in assay [2], in [3], in assay [5], in assay [10] and in assay [6]. In addition, the result in [7], in [8] and in assay [9] was inactive.

As for `CC(C)C1CCC(Cc2ccc(Cl)cc2)C1(O)Cn1cncn1` (configuration not stated), the outcome in assay [1], in assay [5], in [6], in assay [7] and in assay [9] was inactive. The AC50 is 18.1 µM (active) in [2], 3.08 µM (active) in [3] and 17.5 µM (active) in assay [4].

In the case of `Cl/C=C/Cl`, the compound was called inactive in assay [1], in [2], in assay [3], in assay [5], in [10] and in assay [6]. In addition, the result in assay [7], in [8] and in [9] was inactive.

Consider `CCC(=O)C(CC(C)N(C)C)(c1ccccc1)c1ccccc1` (configuration not stated), for which the compound was classed as inactive in assay [1], in assay [3], in assay [5], in assay [10], in assay [6] and in [7]. In addition, the AC50 is 92.4 µM (active) in assay [2] and 48.8 µM (active) in [8].

`CCCCCCCCSC(=O)Oc1cc(Cl)nnc1-c1ccccc1`: the AC50 was 171 µM (active) in assay [1], 159 µM (active) in assay [2], 122 µM (active) in [4] and 100 µM (active) in [6]. In addition, the outcome in assay [3], in [5], in assay [7], in assay [8] and in assay [9] was inactive.

On to `ClCc1cccnc1`, for which the result in assay [1], in assay [2], in assay [3], in assay [4], in assay [5] and in [7] was inactive. The outcome in assay [8] and in assay [9] was inactive.

For `CC(C#N)CCC#N` (configuration not stated), the call in assay [1], in assay [2], in assay [3], in [4], in assay [5] and in assay [6] was inactive. For the same compound, the compound was classed as inactive in assay [7], in assay [8] and in [9].

As to `CC(C)(C)c1cc(O)ccc1O`, the AC50 in assay [1] is 64.7 µM (active); in [2] it was 24.9 µM (active); in assay [3] it was 1.85 µM (active); in [4] it was 66.7 µM (active); in assay [7], 66.5 µM (active). Also, the outcome in assay [5], in [6] and in [8] was inactive.

Turning to `[O-][Cl+2]([O-])O`, the outcome in assay [1], in [2], in assay [3], in [4], in assay [5] and in assay [6] was inactive. The outcome in assay [7] and in [9] was inactive.

`O=C(O)Cc1ccccc1`: the outcome in assay [1], in [2], in assay [3], in assay [4], in assay [5] and in [6] was inactive. Further, the result in assay [7] and in [9] was inactive.

In general, AC50 refers to the concentration giving half of the maximal activity seen.
